The results in this text go back to PubChem BioAssay (NCATS).

Several values for one entry are separate records, joined by “and”; a condition that tells them apart may be missing. Identical values can stand only once. Inconclusive results are not listed. Activity calls are given as the source filed them. Unless noted, calls come from the whole dose curve; as a rule, active = well fitted curve in the direction sought with a large enough effect; inconclusive = small, poorly fitted or top-dose-only effect, or another doubt; inactive = no such curve, though single readings can be large; an effect the other way counts as inactive or inconclusive.

A short description of experiment [1]: Cell Viability - MRC5 (AID 434; calls by dose curve;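 note: potency is the fitted concentration of half-maximal effect; potency reflects cytotoxicity seen as loss of intracellular ATP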). To be noted: MRC5 lung fibroblast viability, qHTS. An outline of the steps:
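MRC5 normal human lung fibroblasts (1500/well) were treated with compounds for 40 hr at 37 °C in complete medium, and viable cells were measured as intracellular ATP by CellTiter-Glo luminescence. AC50 came from Hill fits, normalized to DMSO and 100 uM tamoxifen.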

The nature of experiment [2]: Cell Viability - SK-N-SH (AID 435; calls by dose curve;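 note: potency is the fitted concentration of half-maximal effect; compound exposure lasted 40 h at 37 °C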). The conditions noted are these: SK-N-SH neuroblastoma cell viability qHTS. In short, it runs like this: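 SK-N-SH human neuroblastoma cells (1500/well) were exposed to compounds in complete medium for 40 h at 37 °C, and intracellular ATP was then measured by CellTiter-Glo luminescence. AC50 was taken from Hill fits, normalized to DMSO and 100 uM tamoxifen.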
(Quantitative high-throughput screening tests each substance at several concentrations.)

The nature of experiment [3]: Cellular Toxicity (caspase-3) Jurkat (AID 655).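 Note: cells exposed to compound for 16 h at 37 °C before reading.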 To be noted: Jurkat caspase-3 activation, luminescence; caspase-3 activation: at 92.2 µM (top of the series), DMSO = 0%, tamoxifen = 100%. In short, it runs like this: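 Jurkat cells (5000/well) in complete medium were treated with compounds for 16 hr at 37 °C, then Caspase-Glo 3/7 luminescence was read after 20 min at room temperature. Data normalized to DMSO (basal) and 100 uM tamoxifen (100%); AC50 from Hill fit.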

A short description of experiment [4]: Cellular Toxicity (caspase-3) HUV-EC-C (AID 656). To be noted: HUV-EC-C cells, caspase-3 activation (apoptosis), vehicle = 0, 100 µM tamoxifen = 100%; series mostly up to 92.2 µM. An outline of the steps: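 HUV-EC-C endothelial cells, 1000/well, were pre-incubated 5 hr at 37°C, then exposed to compounds for 16 hr at 37°C. Caspase-Glo 3/7 luminescence was read after 20 min at room temperature. AC50 came from Hill fits, normalized to DMSO and 100 uM tamoxifen.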

The nature of experiment [5]: Cellular Toxicity (caspase-3) H-4-II-E (AID 663).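 Note: cells exposed to compound for 16 hr before readout.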 To be noted: H-4-II-E rat hepatoma; Potency: caspase-3 activation; series mostly up to 92.2 µM. In short, it runs like this:
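Luminescence from caspase-cleaved aminoluciferin substrate, read 20 min after reagent addition, reports caspase 3/7 activation in rat H-4-II-E cells after 16 hr compound exposure. Normalized to DMSO (basal) and 100 uM tamoxifen (100%); AC50 from Hill fits.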

The target of experiment [6] is Cytochrome P450 3A4 (Homo sapiens) (UniProt P08684). Description: qHTS Assay for Inhibitors and Substrates of Cytochrome P450 3A4 (AID 884). Note: % is set by controls: 0 for no effect and ±100 for the full control effect; nearly all actives have a fitted effect of over 50% in size. The conditions noted are these: recombinant CYP3A4, Luciferin-PPXE luminescence; series mostly up to 57.1 µM. In short, it runs like this: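 20 nM human CYP3A4 with 25 uM Luciferin-PPXE (at KM) in 200 mM KPO4, preincubated 10 min with compound; NADPH regeneration started a 60 min RT reaction. Luciferin detected by luminescence, normalized to 57 uM ketoconazole as full inhibition.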

Experiment [7] is described as follows: MultiTox-Fluor Cytotoxicity Assay - LYMP1-001 - Live Cells (AID 947).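 Note: 0% = DMSO only and full inhibition = tetraoctylammonium bromide control.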 To be noted: LYMP1-001 lymphoblastoid cells, live-cell protease fluorescence viability; series mostly up to 92.2 µM.
Experiment [8] in a line: Cell Viability - LYMP1-002 - Assay at 16 hr (AID 948).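 Note: 0% = DMSO alone and full effect = 92 µM tetraoctylammonium bromide.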 The conditions noted are these: LYMP1-002 lymphoblastoid cell viability; series mostly up to 92.2 µM. An outline of the steps: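 Human lymphoblastoid cells (LYMP1-002), 2500/well, were preincubated 5 hr at 37 C, then exposed to compounds for 16 hr at 37 C in complete medium. Cellular ATP was read by CellTiter-Glo luminescence after 30 min at room temperature; AC50 from Hill fits.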

A short description of experiment [9]: Cell Viability - LYMP2-004 (AID 966).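 Note: plate controls were DMSO only for no effect and tetraoctylammonium bromide control for full effect; nearly all actives have a fitted effect of over 65% in size.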 The conditions noted are these: LYMP2-004 lymphoblastoid cell viability, qHTS; series mostly up to 92.2 µM. An outline of the steps: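 Cells seeded 2500/well, rested 5 hr at 37 C, dosed across a concentration series, incubated 24 hr at 37 C, then CellTiter-Glo added for 30 min at room temperature and luminescence read. Hill fitting gave AC50.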

Experiment [10] can be described thus: Cell Viability - LYMP2-015 (AID 971).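 Note: 0% = DMSO only and full effect = 92 µM tetraoctylammonium bromide; nearly all actives have a fitted effect of over 55% in size.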 The conditions noted are these: LYMP2-015 lymphoblastoid cell viability; series mostly up to 92.2 µM. An outline of the steps: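 Luminescent ATP read-out (CellTiter-Glo) served as the viability measure after lymphoblastoid cells were exposed to compounds for 24 hours at 37 C. Concentration-response data were fitted with the Hill equation to give AC50.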

A short description of experiment [11]: Cell Viability - LYMP2-019 (AID 973).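 Note: 0% = DMSO alone and full effect = 92 µM tetraoctylammonium bromide; nearly all actives have a fitted effect of over 55% in size.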 To be noted: LYMP2-019 lymphoblastoid cell line viability; series mostly up to 92.2 µM. An outline of the steps:
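Luminescent ATP read-out (CellTiter-Glo, 30 min room temperature) served as the viability measure after 24 hr treatment of lymphoblastoid cells at 37 C. Concentration-response data were fitted to the Hill equation for AC50.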

Experiment [12] can be described thus: Cell Viability - LYMP2-007 (AID 979).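 Note: cells exposed to compound for 24 h before reading; 0% = DMSO only and the negative end = 92 µM tetraoctylammonium bromide; nearly all actives have a fitted effect of over 60% in size.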 To be noted: LYMP2-007 lymphoblastoid cell viability; series mostly up to 92.2 µM. An outline of the steps: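 Luminescent ATP signal (CellTiter-Glo) serves as the viability read-out after 24 hr compound treatment of lymphoblastoid cells in complete medium at 37 C. Concentration-response data were fitted to the Hill equation to give AC50 values.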

A short description of experiment [13]: Cell Viability - LYMP2-008 (AID 980). Note: % is set by controls: 0 for no effect and ±100 for the full control effect; nearly all actives have a fitted effect of over 60% in size. The conditions noted are these: LYMP2-008 lymphoblastoid cell viability, qHTS; series mostly up to 92.2 µM. An outline of the steps:
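qHTS, human lymphoblastoid line, 2500 cells/well; 5 hr preincubation, 24 hr compound, 37 C. CellTiter-Glo ATP luminescence. AC50 via Hill equation. Tetraoctylammonium bromide positive control.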

A short description of experiment [14]: Cell Viability - LYMP2-014 (AID 983).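 Note: plate controls were DMSO only for no effect and 92 µM tetraoctylammonium bromide for full effect; nearly all actives have a fitted effect of over 50% in size.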 To be noted: LYMP2-014 lymphoblastoid cells, viability qHTS; series mostly up to 92.2 µM. In short, it runs like this:
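Luminescent ATP signal (CellTiter-Glo, 30 min at room temperature) serves as the viability read-out after 24 hr compound exposure at 37 C. Cells were seeded at 2500 per well and settled 5 hr beforehand.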

A short description of experiment [15]: Cell Viability - LYMP2-018 (AID 985).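 Note: plate controls were DMSO only for no effect and tetraoctylammonium bromide at 92 µM for full effect; nearly all actives have a fitted effect of over 50% in size.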 The conditions noted are these: LYMP2-018 lymphoblastoid cells, viability (qHTS); series mostly up to 92.2 µM. In short, it runs like this: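 Luminescent ATP signal (CellTiter-Glo, read after 30 min at room temperature) reports viable cells after 24 hr compound treatment at 37 C. Concentration-response data were fitted to the standard Hill equation for AC50.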

The nature of experiment [16]: Cell Viability - LYMP2-020 (AID 986).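 Note: plate controls were DMSO only for no effect and tetraoctylammonium bromide at 92 µM for full effect; nearly all actives have a fitted effect of over 55% in size.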 To be noted: series mostly up to 92.2 µM. In short, it runs like this:
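Luminescent ATP signal (CellTiter-Glo, 30 min at room temperature) is the read-out after 24 h compound treatment of lymphoblastoid cells at 37 C. AC50 values come from Hill-equation fits across concentrations.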

Experiment [17] in a line: Cell Viability - LYMP2-022 (AID 987).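 Note: 0% = DMSO alone and full effect = tetraoctylammonium bromide at 92 µM; nearly all actives have a fitted effect of over 55% in size.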 The conditions noted are these: LYMP2-022 lymphoblastoid cell viability; series mostly up to 92.2 µM. An outline of the steps: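 qHTS: human lymphoblastoid cells 2500/well; 5 hr 37 C; cpd added; 24 hr 37 C; CellTiter-Glo, 30 min RT; luminescence. AC50 via Hill fit; tetraoctylammonium bromide positive ctrl.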
Experiment [18] in a line: Cell Viability - LYMP2-026 (AID 989). Note: % is set by controls: 0 for no effect and ±100 for the full control effect; nearly all actives have a fitted effect of over 50% in size. To be noted: LYMP2-026 lymphoblastoid cell viability, qHTS; series mostly up to 92.2 µM. An outline of the steps: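 Luminescent ATP signal (CellTiter-Glo, 30 min room temperature) measures viable lymphoblastoid cells after 24 hr compound treatment at 37 C. Decreased ATP reflects acute toxicity; AC50 values come from Hill-equation modeling.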

A short description of experiment [19]: qHTS assay for small molecule antagonists of retinoid X receptor alpha signaling (AID 588546).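 Note: cells stimulated with 9-cis-retinoic acid as agonist; % is set by controls: 0 for no effect and ±100 for the full control effect.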 To be noted: HEK293T RXRa-UAS-bla, beta-lactamase ratio, antagonist mode; measured here: W530 green channel, cytotoxicity proxy. An outline of the steps: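 Beta-lactamase reporter inhibition, read as CCF4 fluorescence ratio (ex 405, em 460/530 nm) after 2 h at RT. HEK293T UAS-bla cells, 2500/well, were stimulated with 9-cis-RA at 500 or 100 nM final alongside test compound for 18 h at 37 C.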

The target in experiment [20] is Voltage-gated inwardly rectifying potassium channel KCNH2 (Homo sapiens) (UniProt Q12809). The experiment is described as follows: qHTS Assay for Small Molecule Inhibitors of the Human hERG Channel Activity (AID 588834). The conditions noted are these: U2OS BacMam hERG, FluxOR thallium flux fluorescence; series mostly up to 92.2 µM. An outline of the steps: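 U2OS cells transduced with hERG via BacMam (MOI ~100), plated 2000/well, loaded with FluxOR thallium dye, compound ~10 min, then stimulation buffer; fluorescence decrease read kinetically; AC50 from Hill fits.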
Sequence of Voltage-gated inwardly rectifying potassium channel KCNH2 (Homo sapiens) (Q12809 whole entry, looked up): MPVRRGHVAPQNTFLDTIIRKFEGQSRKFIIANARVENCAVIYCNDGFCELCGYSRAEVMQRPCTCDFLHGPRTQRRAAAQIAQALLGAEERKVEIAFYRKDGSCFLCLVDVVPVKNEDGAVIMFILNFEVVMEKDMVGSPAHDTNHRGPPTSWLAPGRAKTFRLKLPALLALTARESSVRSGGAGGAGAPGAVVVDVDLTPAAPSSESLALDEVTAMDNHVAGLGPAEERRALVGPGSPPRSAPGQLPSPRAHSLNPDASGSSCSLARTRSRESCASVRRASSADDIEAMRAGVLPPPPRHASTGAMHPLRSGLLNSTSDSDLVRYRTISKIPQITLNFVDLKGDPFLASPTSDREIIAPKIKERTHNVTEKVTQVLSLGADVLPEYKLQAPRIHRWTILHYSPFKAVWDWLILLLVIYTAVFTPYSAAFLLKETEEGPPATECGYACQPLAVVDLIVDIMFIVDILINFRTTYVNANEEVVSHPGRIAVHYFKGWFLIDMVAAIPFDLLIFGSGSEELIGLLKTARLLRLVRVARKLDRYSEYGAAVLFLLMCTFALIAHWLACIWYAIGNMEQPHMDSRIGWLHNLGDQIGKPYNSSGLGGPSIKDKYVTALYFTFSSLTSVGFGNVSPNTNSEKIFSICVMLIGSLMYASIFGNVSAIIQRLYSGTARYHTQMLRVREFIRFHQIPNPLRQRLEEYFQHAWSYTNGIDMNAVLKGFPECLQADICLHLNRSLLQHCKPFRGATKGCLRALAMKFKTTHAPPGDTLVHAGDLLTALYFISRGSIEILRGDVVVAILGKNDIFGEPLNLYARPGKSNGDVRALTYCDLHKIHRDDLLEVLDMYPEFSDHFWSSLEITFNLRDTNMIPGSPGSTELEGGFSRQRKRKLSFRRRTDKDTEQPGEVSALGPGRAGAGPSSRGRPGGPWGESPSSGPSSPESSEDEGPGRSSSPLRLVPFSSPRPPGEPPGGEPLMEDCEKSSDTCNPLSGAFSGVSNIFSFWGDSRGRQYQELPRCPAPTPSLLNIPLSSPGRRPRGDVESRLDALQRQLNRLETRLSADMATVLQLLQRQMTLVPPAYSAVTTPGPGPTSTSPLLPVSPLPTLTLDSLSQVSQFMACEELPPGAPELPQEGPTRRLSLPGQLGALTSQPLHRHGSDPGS

Sequence of Cytochrome P450 3A4 (Homo sapiens) (P08684 whole entry, looked up): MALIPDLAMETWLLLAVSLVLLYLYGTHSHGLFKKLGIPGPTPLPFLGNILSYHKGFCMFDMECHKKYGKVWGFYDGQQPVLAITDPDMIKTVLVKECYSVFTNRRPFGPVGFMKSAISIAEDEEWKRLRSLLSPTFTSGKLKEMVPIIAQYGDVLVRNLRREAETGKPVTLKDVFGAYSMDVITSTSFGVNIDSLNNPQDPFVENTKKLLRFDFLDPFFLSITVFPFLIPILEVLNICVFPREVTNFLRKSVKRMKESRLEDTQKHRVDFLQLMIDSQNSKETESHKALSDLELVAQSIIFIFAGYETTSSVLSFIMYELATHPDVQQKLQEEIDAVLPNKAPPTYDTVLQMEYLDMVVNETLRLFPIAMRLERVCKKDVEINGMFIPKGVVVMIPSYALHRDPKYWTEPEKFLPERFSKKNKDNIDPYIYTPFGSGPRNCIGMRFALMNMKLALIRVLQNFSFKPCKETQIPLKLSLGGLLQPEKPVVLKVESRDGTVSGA

For the molecule `CCSC(=O)N1CCCCCC1`, the Potency in experiment [1] and in experiment [2] was > 92 µM (inactive) throughout. The caspase-3 activation in [3] was 0.302% (inactive). Besides, the call in experiment [4], in experiment [7] and in experiment [8] was inactive. Further, the Potency result in experiment [5], in [6], in experiment [9], in experiment [10], in [11] and in experiment [12] was “inactive” in each case. For the same molecule, the Potency entry in [13], in [14], in experiment [15], in [16], in experiment [17] and in experiment [18] was “inactive” in each case. Besides, the Potency result in experiment [20] is “inactive”. For the same molecule, the max response in experiment [19] was -11.6% and -2.5%.
For the molecule `N#C/C(N)=C(/N)C#N`, the Potency in [1] and in experiment [2] was > 92 µM (inactive) throughout. In [3], the caspase-3 activation was 1.12% (inactive). In addition, the result in [4], in experiment [7] and in experiment [8] was inactive. Also, the Potency result in experiment [5], in experiment [6], in [9], in experiment [10], in [11] and in experiment [12] was “inactive” throughout. In addition, the Potency entry in experiment [13], in experiment [14], in [15], in experiment [16], in experiment [17] and in experiment [18] was “inactive” each time. The Potency entry in [20] was “inactive”. For the same molecule, the max response in experiment [19] was -2.22%.
Take `BrC(Br)Br`: the Potency in [1] and in experiment [2] was > 92 µM (inactive) each time. Also, the caspase-3 activation in experiment [3] is -0.161% (inactive). The outcome in experiment [4], in experiment [7] and in [8] was inactive. Further, the Potency result in [5], in [6], in experiment [9], in experiment [10], in [11] and in experiment [12] was “inactive” in each case. For the same molecule, the Potency result in [13], in [14], in [15], in experiment [16], in experiment [17] and in experiment [18] was “inactive” each time. Besides, the Potency entry in [20] was “inactive”. In addition, in experiment [19], the max response was -5.42%.
Turning to `CC(C)OS(C)(=O)=O`, the Potency in [1] was > 92 µM (inactive). In addition, the caspase-3 activation in experiment [3] was 1.6% (inactive). In addition, the Potency entry in experiment [6], in experiment [9], in [10], in [11], in experiment [12] and in experiment [13] was “inactive” in each case. The Potency entry in [14], in experiment [15], in [16], in experiment [17], in experiment [18] and in [20] was “inactive” throughout. Besides, the molecule was called inactive in experiment [7] and in experiment [8]. In addition, the max response in [19] came to 5.36%.
As to `CCCCOC(C)=O`, the Potency in experiment [1] and in [2] was > 92 µM (inactive) each time. In addition, the caspase-3 activation in experiment [3] is 1.84% (inactive). The result in experiment [4] and in experiment [7] was inactive. The Potency result in experiment [5], in experiment [6], in experiment [9], in [10], in experiment [11] and in experiment [12] was “inactive” in each case. Also, the Potency entry in experiment [13], in [14], in experiment [15], in experiment [16], in experiment [17] and in [18] was “inactive” each time. Further, the Potency entry in experiment [20] is “inactive”. For the same molecule, the max response in experiment [19] is -8.9%.
Regarding `ClC(Cl)Br`, the Potency in [1] and in [2] was > 92 µM (inactive) each time. For the same molecule, the caspase-3 activation in experiment [3] is 0.703% (inactive). The molecule was called inactive in [4], in experiment [7] and in experiment [8]. Further, the Potency entry in [5], in experiment [6], in [9], in experiment [10], in experiment [11] and in experiment [12] was “inactive” throughout. The Potency entry in [13], in [14], in experiment [15], in [16], in experiment [17] and in experiment [18] was “inactive” throughout. For the same molecule, the Potency result in experiment [20] is “inactive”. For the same molecule, in experiment [19], the max response was 1.73%.
`CCN(N=O)C(N)=O`: the Potency in experiment [1] and in experiment [2] was > 92 µM (inactive) in each case. Also, in [3], the caspase-3 activation was 0.577% (inactive). Further, the molecule was called inactive in experiment [4], in experiment [7] and in [8]. Also, the Potency entry in experiment [5], in experiment [6], in [9], in [10], in experiment [11] and in [12] was “inactive” in each case. Also, the Potency result in experiment [13], in experiment [14], in experiment [15], in experiment [16], in experiment [17] and in experiment [18] was “inactive” in each case. Besides, the Potency result in experiment [20] is “inactive”. In [19], the max response was -10.6%.
